Laboratory results from PubChem BioAssay (Tox21).
Results filed as inconclusive are left out. Active and inactive are the calls of the source. Calls come from the whole dose curve; as a rule, active = well fitted curve in the direction sought with a large enough effect in the repeat runs; inconclusive = weak or mixed curves; inactive = no such curve, though single readings can be large; an effect the other way counts as inactive or inconclusive.

Assays:
[1] = A CellTox Green Cytotoxicity Assay to monitor cytotoxicity in HepG2 cells - 16 hour (AID 1224876); note: nearly all actives have a fitted effect of over 45% in size
Procedure, shortened: (§1)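 Measurements at 0, 8, 16, 24, 32 and 40 h of treatment captured CellTox Green fluorescence in HepG2 cells that had been co-plated with reagent and preincubated 5 h at 37 C/5% CO2.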

[2] = qHTS RealTime-Glo MT Cell Viability Assay in HepG2 cells - 32 hour (AID 1224877); note: nearly all actives have a fitted effect of over 55% in size
Procedure, shortened: (§2)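 Luminescence read-out: viable HepG2 cells reduce a prosubstrate to a NanoLuc substrate, giving a signal proportional to live cell number. Reads taken at 0, 8, 16, 24, 32 and 40 h of compound exposure at 37 C.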

[3] = A CellTox Green Cytotoxicity Assay to monitor cytotoxicity in HepG2 cells - 24 hour (AID 1224878); note: nearly all actives have a fitted effect of over 45% in size
Procedure, shortened: as §1

[4] = A CellTox Green Cytotoxicity Assay to monitor cytotoxicity in HepG2 cells - 40 hour (AID 1224879); note: nearly all actives have a fitted effect of over 40% in size
Procedure, shortened: as §1

[5] = qHTS RealTime-Glo MT Cell Viability Assay in HEK293 cells - 0 hour (AID 1224880); note: top concentration of the series differs between compounds; nearly all actives have a fitted effect of over 45% in size
Procedure, shortened: (§3)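 HEK293 + NanoLuc + prosubstrate, 600 cells/well; 5 h, 37 C/5% CO2; compound 23 nL in DMSO by pintool; 37 C; luminescence read at 0, 8, 16, 24, 32 and 40 h time points.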

[6] = A CellTox Green Cytotoxicity Assay to monitor cytotoxicity in HepG2 cells - 0 hour (AID 1224882); note: nearly all actives have a fitted effect of over 35% in size
Procedure, shortened: as §1

[7] = A CellTox Green Cytotoxicity Assay to monitor cytotoxicity in HepG2 cells - 32 hour (AID 1224883); note: nearly all actives have a fitted effect of over 50% in size
Procedure, shortened: as §1

[8] = qHTS RealTime-Glo MT Cell Viability Assay in HepG2 cells - 16 hour (AID 1224885); note: nearly all actives have a fitted effect of over 50% in size
Procedure, shortened: as §2

[9] = qHTS RealTime-Glo MT Cell Viability Assay in HEK293 cells - 24 hour (AID 1224886); note: top concentration of the series differs between compounds; nearly all actives have a fitted effect of over 50% in size
Procedure, shortened: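 Nonlytic real-time viability readout: viable cells convert prosubstrate to NanoLuc substrate, giving luminescence proportional to live cell number. HEK293, 600 cells/well, compound added after 5 h, continuous culture at 37 C.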

[10] = qHTS RealTime-Glo MT Cell Viability Assay in HEK293 cells - 8 hour (AID 1224887); note: top concentration of the series differs between compounds; nearly all actives have a fitted effect of over 50% in size
Procedure, shortened: as §3

[11] = qHTS RealTime-Glo MT Cell Viability Assay in HepG2 cells - 0 hour (AID 1224889); note: nearly all actives have a fitted effect of over 50% in size
Procedure, shortened: as §2

[12] = A CellTox Green Cytotoxicity Assay to monitor cytotoxicity in HepG2 cells - 8 hour (AID 1224890); note: nearly all actives have a fitted effect of over 45% in size
Procedure, shortened: as §1

[13] = qHTS assay to identify small molecule antagonists of the androgen receptor (AR) signaling pathway using the MDA cell line in the presence of 0.5 nM R1881 - cell viability counter screen (AID 1259242); note: nearly all actives have a fitted effect of over 45% in size
Procedure, shortened: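 Concentration-response screen of compounds for toxicity in MDA-kb2 reporter cells: 16 hr at 37C with 0.5 nM R1881, endpoint live-cell protease fluorescence measured in the reporter wells.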

[14] = biological target: Androgen receptor (Homo sapiens) (UniProt P10275); assay: qHTS assay to identify small molecule antagonists of the androgen receptor (AR) signaling pathway using the MDA cell line in the presence of 0.5 nM R1881 (AID 1259243); note: nearly all actives have a fitted effect of over 50% in size
Sequence of Androgen receptor (Homo sapiens) (P10275 whole entry, looked up): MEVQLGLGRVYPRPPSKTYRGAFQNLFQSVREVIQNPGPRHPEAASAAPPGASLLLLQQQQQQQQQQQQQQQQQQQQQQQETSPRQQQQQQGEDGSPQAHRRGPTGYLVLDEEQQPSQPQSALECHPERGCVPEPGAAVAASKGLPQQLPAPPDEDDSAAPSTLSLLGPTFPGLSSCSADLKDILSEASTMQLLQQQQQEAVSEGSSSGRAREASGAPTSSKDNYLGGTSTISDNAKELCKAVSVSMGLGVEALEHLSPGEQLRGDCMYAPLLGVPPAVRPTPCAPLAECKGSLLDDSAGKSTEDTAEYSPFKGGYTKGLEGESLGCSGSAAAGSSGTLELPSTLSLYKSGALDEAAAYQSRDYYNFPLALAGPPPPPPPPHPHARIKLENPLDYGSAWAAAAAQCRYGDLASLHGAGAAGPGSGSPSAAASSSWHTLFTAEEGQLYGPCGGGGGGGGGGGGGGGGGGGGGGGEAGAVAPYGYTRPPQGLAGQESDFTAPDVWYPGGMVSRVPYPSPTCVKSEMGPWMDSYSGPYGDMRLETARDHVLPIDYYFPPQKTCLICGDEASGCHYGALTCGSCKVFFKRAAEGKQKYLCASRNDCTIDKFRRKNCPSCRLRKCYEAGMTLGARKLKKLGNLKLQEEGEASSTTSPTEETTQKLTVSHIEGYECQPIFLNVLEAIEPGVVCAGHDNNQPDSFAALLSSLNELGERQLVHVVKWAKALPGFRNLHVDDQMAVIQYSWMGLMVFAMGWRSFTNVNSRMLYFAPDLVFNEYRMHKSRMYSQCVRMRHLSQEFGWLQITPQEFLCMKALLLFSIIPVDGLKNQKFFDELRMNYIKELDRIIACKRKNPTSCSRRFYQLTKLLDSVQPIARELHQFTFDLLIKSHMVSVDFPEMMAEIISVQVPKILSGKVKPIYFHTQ
Procedure, shortened: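 With R1881 held at 0.5 nM (final), compound effects on MMTV-luciferase expression in MDA-kb2 cells were scored by luminescence after a 16 hr, 37C incubation.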

[15] = biological target: Estrogen receptor (Homo sapiens) (UniProt P03372); assay: qHTS assay to identify small molecule antagonists of the estrogen receptor alpha (ER-alpha) signaling pathway using the BG1 cell line in the presence of 0.1 nM 17-beta-estradiol (AID 1259244); note: nearly all actives have a fitted effect of over 50% in size
Sequence of Estrogen receptor (Homo sapiens) (P03372 whole entry, looked up): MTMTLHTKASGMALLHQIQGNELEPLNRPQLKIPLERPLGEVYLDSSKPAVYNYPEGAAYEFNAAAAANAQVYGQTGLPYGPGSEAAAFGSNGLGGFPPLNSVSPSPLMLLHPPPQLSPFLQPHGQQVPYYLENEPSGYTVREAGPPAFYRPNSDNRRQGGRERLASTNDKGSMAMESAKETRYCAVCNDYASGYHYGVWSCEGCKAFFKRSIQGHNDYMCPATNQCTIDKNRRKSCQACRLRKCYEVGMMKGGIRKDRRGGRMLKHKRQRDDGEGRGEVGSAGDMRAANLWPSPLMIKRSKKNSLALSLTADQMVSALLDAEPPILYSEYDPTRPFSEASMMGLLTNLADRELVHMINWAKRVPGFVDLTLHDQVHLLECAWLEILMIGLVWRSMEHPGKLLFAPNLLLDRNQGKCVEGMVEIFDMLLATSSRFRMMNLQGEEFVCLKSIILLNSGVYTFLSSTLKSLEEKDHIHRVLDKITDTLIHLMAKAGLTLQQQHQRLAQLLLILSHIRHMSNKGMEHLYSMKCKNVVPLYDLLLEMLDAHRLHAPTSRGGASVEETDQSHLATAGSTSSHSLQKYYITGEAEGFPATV
Procedure, shortened: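 Compounds were tested against 0.1 nM (final) 17beta-estradiol in VM7Luc4E2 cells, which express full-length ER-alpha and an ERE-luciferase reporter; luminescence was recorded following 22 h exposure.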

[16] = A CellTox Green Cytotoxicity Assay to monitor cytotoxicity in HEK293 cells - 32 hour (AID 1224881); note: nearly all actives have a fitted effect of over 40% in size
Procedure, shortened: (§4)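 Tox21 screen in HEK293: membrane-impermeant cyanine dye fluoresces on binding dead-cell DNA; compound pinned 5 h post-seeding, plates held at 37 C, signal read repeatedly through 40 h.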

[17] = A CellTox Green Cytotoxicity Assay to monitor cytotoxicity in HEK293 cells - 8 hour (AID 1224884); note: nearly all actives have a fitted effect of over 35% in size
Procedure, shortened: as §4

[18] = A CellTox Green Cytotoxicity Assay to monitor cytotoxicity in HEK293 cells - 16 hour (AID 1224888); note: nearly all actives have a fitted effect of over 35% in size
Procedure, shortened: as §4

[19] = qHTS assay to identify small molecule antagonists of the estrogen receptor alpha (ER-alpha) signaling pathway using the BG1 cell line in the presence of 0.1 nM 17-beta-estradiol - cell viability counter screen (AID 1259241); note: nearly all actives have a fitted effect of over 40% in size
Procedure, shortened: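 Cells were plated and left 24 hr, compounds in DMSO were pinned in, 17beta-estradiol was added to 0.1 nM final, and after 22 hr CellTiter-Fluor reagent was added for 30 min before fluorescence was read.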
% is set by controls: 0 for no effect and ±100 for the full control effect.

CCCCCCCCCCCCCCCCCCN(C)C
inactive: Potency [1] | outcome [2] | Potency [3] | Potency [4] | outcome [5] | Potency [6] | Potency [7] | outcome [8] | Potency [9] | Potency [10] | Potency [11] | Potency [12] | Potency [13] | outcome [14] | Potency [15]

Cc1ccccc1OCC1CO1 (centres undefined)
inactive: Potency [1] | outcome [2] | Potency [3] | Potency [4] | Potency [16] | Potency [6] | Potency [7] | Potency [17] | outcome [8] | Potency [9] | Potency [10] | Potency [18] | Potency [11] | Potency [12] | Potency [19] | Potency [13] | Potency [15]

CC(C)(C)c1ccc(C=O)cc1
inactive: Potency [1] | outcome [2] | Potency [3] | Potency [4] | outcome [5] | Potency [6] | Potency [7] | Potency [17] | outcome [8] | Potency [9] | Potency [10] | Potency [18] | Potency [11] | Potency [12] | Potency [19] | Potency [13] | Potency [15]

C=C(C)C(=O)OC
inactive: Potency [1] | outcome [2] | Potency [3] | Potency [4] | Potency [16] | Potency [6] | Potency [7] | Potency [17] | outcome [8] | Potency [9] | Potency [10] | Potency [18] | Potency [11] | Potency [12] | Potency [19] | Potency [13]

C=CCCCCCCCCCCC
inactive: cytotoxicity increase [1] -0.067% [at 6.97 µM] | activity change, negative = cytotoxic [2] -0.401% [at 6.97 µM] | cytotoxicity [3] 0.49% [at 6.97 µM] | cytotoxicity increase [4] 1.74% [at 6.97 µM] | cytotoxicity increase [16] -0.213% [at 6.97 µM] | cytotoxicity [6] 1.75% [at 6.97 µM] | cytotoxicity increase [7] 1.86% [at 6.97 µM] | cytotoxicity increase [17] 2.18% [at 6.97 µM] | activity change, negative = cytotoxic [8] -0.787% [at 6.97 µM] | activity change, negative = cytotoxicity [9] 4.16% [at 6.97 µM] | activity change, negative = cytotoxicity [10] 3.08% [at 6.97 µM] | activity change [18] -0.692% [at 6.97 µM, hits give high values] | activity change, negative = cytotoxicity [11] 5.28% [at 6.97 µM] | cytotoxicity increase [12] 4.2% [at 6.97 µM] | activity change, negative = cytotoxicity [19] 0.186% [at 8.39 µM] | viability change, negative = cytotoxic [13] 0.96% [at 8.39 µM] | activity, negative = inhibition [14] 5.11% [at 8.39 µM] | activity change, negative = inhibition [15] 8.3% [at 8.39 µM]

CC(=O)N1CCN(c2ccc(O)cc2)CC1
inactive: Potency [1] | outcome [2] | Potency [3] | Potency [4] | Potency [16] | Potency [6] | Potency [7] | Potency [17] | outcome [8] | Potency [9] | Potency [10] | Potency [18] | Potency [11] | Potency [12] | Potency [19] | Potency [13] | outcome [14] | Potency [15]

CCC(=O)OCCC(C)CCC=C(C)C (centres undefined)
inactive: Potency [1] | outcome [2] | Potency [3] | Potency [4] | Potency [16] | Potency [6] | Potency [7] | Potency [17] | outcome [8] | Potency [9] | Potency [10] | Potency [18] | Potency [11] | Potency [12] | Potency [19] | Potency [13]

C=CCOCC(CO)(COCC=C)COCC=C
inactive: Potency [1] | outcome [2] | Potency [3] | Potency [4] | Potency [16] | Potency [6] | Potency [7] | Potency [17] | outcome [8] | Potency [9] | Potency [10] | Potency [18] | Potency [11] | Potency [12] | Potency [19] | Potency [13] | Potency [15]
